{
  "source": "PubChem BioAssay (EPA / NIEHS)",
  "note": "The source made the active and inactive calls. How the source made its calls: active means hit-call score of the fitted dose curve at least 0.9, where 1 is the maximum; inconclusive means response in the unintended direction; inactive means score below 0.9.",
  "data": [
    {"target": "rat CYP3A2, Cyp3a2 (gene 266682) (UniProt P05183)", "sequence (P05183 whole entry, looked up)": "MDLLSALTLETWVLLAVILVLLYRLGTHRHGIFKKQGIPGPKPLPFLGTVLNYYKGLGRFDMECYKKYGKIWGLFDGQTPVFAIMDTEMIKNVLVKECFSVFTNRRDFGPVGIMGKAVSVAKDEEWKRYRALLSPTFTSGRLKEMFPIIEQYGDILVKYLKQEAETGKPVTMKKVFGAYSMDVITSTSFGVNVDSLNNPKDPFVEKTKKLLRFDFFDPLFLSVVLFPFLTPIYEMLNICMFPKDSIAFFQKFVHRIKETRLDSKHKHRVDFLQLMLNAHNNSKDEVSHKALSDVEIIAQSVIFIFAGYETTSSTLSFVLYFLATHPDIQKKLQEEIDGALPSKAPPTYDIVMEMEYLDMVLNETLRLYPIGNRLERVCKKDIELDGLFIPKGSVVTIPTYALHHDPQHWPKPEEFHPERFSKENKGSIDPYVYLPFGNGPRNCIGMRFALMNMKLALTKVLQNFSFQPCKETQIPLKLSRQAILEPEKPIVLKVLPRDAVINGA", "experiment": "NVS_ADME_rCYP3A2: NovaScreen (NVS) CYP450-related Enzyme Activity (ADME) Assay for rat CYP3A2 (AID 2283128)", "description": "NVS_ADME_rCYP3A2 is a biochemical, single-readout assay that uses extracted gene-proteins in a cell-free assay. Measurements were taken 0.5 hour after chemical dosing in a 96-well plate.NVS_ADME_rCYP3A2 is one of one assay component(s) measured or calculated from the NVS_ADME_rCYP3A2 assay. It is designed to make measurements of enzyme activity, a form of enzyme reporter, as detected with fluorescence intensity signals by Fluorescence technology.Data from the assay component NVS_ADME_rCYP3A2 was analyzed into 1 assay endpoint. This assay endpoint, NVS_ADME_rCYP3A2, was analyzed in the positive analysis fitting direction relative to Acetonitrile as the negative control and baseline of activity. Using a type of enzyme reporter, loss-of-signal activity can be used to understand changes in the enzymatic activity as they relate to the gene Cyp3a2. Furthermore, this assay endpoint can be referred to as a primary readout, because this assay has produced multiple assay endpoints where this one serves a enzymatic activity function. To generalize the intended target to other relatable targets, this assay endpoint is annotated to the cyp intended target family, where the subfamily is xenobiotic metabolism.\nBinding assays used specific radioligands (tritiated, iodinated) with non-radioactive competitive displacement ligands in agonist or antagonist protocols (as indicated) and various reference compounds and inhibitors to titrate specific binding to receptors and transporters. Most enzyme assays (CYPs, kinases, phosphatases, proteases, HDACs) used recombinant protein and specific substrates (fluorescence mostly, some colorimetric and radioactive) and inhibitors, followed by a biochemical separation of substrate and product. All assays for the biochemical HTS were initially run in duplicate at a single concentration (10 uM for CYP450 assays and 25 uM for all others). Assay-chemical combinations meeting a pre-defined threshold (e.g., 30% inhibition and other criteria defined below) were then run in singleton concentration-response format with maximum concentration of 20 uM for CYPs and 50 uM for all others. Each assay was run with positive and negative controls, and concurrent controls on every plate. The follow-up (secondary) screen tested active chemical-pairs in concentration series, as well as a few additional assays not tested in the primary screen, some selected negative inactives, and several cases re-run in the concentration series for confirmatory purposes.", "values": [
      {"smiles": "C=CCOC(=O)C(C)(C)OC(=O)c1cc(-n2c(=O)cc(C(F)(F)F)n(C)c2=O)ccc1Cl", "AC50": "407 nM (active)"},
      {"smiles": "COP(=S)(OC)Oc1ccc([N+](=O)[O-])c(C)c1", "AC50": "4290 nM (active)"},
      {"smiles": "CCCCC(C#N)(Cn1cncn1)c1ccc(Cl)cc1", "note": "(stereo unspecified)", "AC50": "2960 nM (active)"},
      {"smiles": "CCCCC(O)(Cn1cncn1)c1ccc(Cl)cc1Cl", "note": "(stereo unspecified)", "AC50": "1600 nM (active)"},
      {"smiles": "CC1(C)CCC(=Cc2ccc(Cl)cc2)C1(O)Cn1cncn1", "note": "(stereo unspecified)", "AC50": "225 nM (active)"},
      {"smiles": "CC(C)=CC1C(C(=O)OCc2coc(Cc3ccccc3)c2)C1(C)C", "note": "(stereo unspecified)", "AC50": "7040 nM (active)"},
      {"smiles": "CCOP(=S)(OCC)Oc1nc(Cl)n(C(C)C)n1", "AC50": "1140 nM (active)"},
      {"smiles": "COP(=S)(OC)SCn1nnc2ccccc2c1=O", "AC50": "393 nM (active)"},
      {"smiles": "CO/N=C(/C1=NOCCO1)c1ccccc1Oc1ncnc(Oc2ccccc2Cl)c1F", "AC50": "1180 nM (active)"},
      {"smiles": "COc1ccc(-c2ccccc2)cc1NNC(=O)OC(C)C", "AC50": "832 nM (active)"},
      {"smiles": "COC(=O)c1c(C(F)F)nc(C(F)(F)F)c(C2=NCCS2)c1CC(C)C", "AC50": "5420 nM (active)"},
      {"smiles": "CCN(CC)C(=O)C(C)Oc1cccc2ccccc12", "note": "(stereo unspecified)", "AC50": "5340 nM (active)"},
      {"smiles": "COC(=O)NC(=S)Nc1ccccc1NC(=S)NC(=O)OC", "AC50": "7250 nM (active)"},
      {"smiles": "CCNP(=S)(OC)O/C(C)=C/C(=O)OC(C)C", "note": "(stereo unspecified)", "AC50": "528 nM (active)"},
      {"smiles": "CCOc1cc(C(C)(C)C)ccc1C1COC(c2c(F)cccc2F)=N1", "note": "(stereo unspecified)", "AC50": "2180 nM (active)"},
      {"smiles": "Cc1ccc(N=CN(C)C=Nc2ccc(C)cc2C)c(C)c1", "AC50": "1230 nM (active)"}
    ]}
  ]
}
